Screening data as filed in PubChem BioAssay.
Efflux pump inh – antifungal efflux pump inhibition, Nile Red retention; S. cerevisiae Candida pump triplex; inhibition, % at 10 µM; 330,000 tested, 0.44% active;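 active = plate passing quality check with inhibition over a set limit, or well fluorescence over plate mean plus 4 SD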;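 note: Nile Red retained in pooled yeast measured as flow cytometry median fluorescence; higher means more Nile Red kept so more efflux inhibition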
PABP FP inh – PABP-poly(A) binding inhibition; P11940; PABP-poly(A) RNA binding, fluorescence polarization; inhibition, % at 35 µM; 290,000 tested, 1% active; AID 2014;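 note: calls also rest on retests at 20 µM and on dose response follow-up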
ALR H2O2 inh – human ALR oxidase inhibition via reduced H2O2 | AID 485317 | 290,000 tested, 3.8% active | inhibition, % (test concentration not listed) | P55789 | purified ALR, DTT oxidation, H2O2 HRP-luminol luminescence;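 active = mean replicate inhibition above about 79%, with every replicate also reaching it, limit read from the data; inconclusive = only one of the two criteria met; inactive = mean below limit and not every replicate reaching it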
Target sequence (P55789 whole entry, looked up): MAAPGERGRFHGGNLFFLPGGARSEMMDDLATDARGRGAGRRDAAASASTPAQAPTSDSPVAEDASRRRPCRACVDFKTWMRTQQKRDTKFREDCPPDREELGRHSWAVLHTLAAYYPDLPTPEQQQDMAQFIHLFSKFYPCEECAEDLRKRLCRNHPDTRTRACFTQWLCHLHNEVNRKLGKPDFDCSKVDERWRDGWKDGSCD
PABP1 MLLE inh – inhibitors of microRNA-mediated deadenylation, human PABP1 MLLE binding; GST-MLLE / FITC-PAM2 fluorescence polarization; inhibition, % at 20 µM; 360,000 tested, 0.36% active; in the data active = inhibition above about 35%, passing the limit was not always enough
UBC9 SUMO inh – SUMOylation inhibition; P63279; HTRF SUMOylation assay, SAE1/SAE2 + UBC9, in vitro; inhibition, % at 35 µM; 290,000 tested, 0.36% active; AID 2006; in the data active = inhibition above about 50%, passing the limit was not always enough; inconclusive = no clear call, values can overlap the other calls
Target sequence (P63279 whole entry, looked up): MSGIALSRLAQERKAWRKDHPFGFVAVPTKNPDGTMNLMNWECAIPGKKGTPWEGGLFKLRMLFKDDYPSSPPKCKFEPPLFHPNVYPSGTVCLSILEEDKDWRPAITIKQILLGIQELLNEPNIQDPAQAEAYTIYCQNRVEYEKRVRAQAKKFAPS
eIF4H FP inh – inhibitors of RNA binding by human eIF4H. eIF4H fluorescence polarization binding assay. AID 2012. Q15056. 290,000 tested, 0.94% active. inhibition, % at 35 µM;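 note: calls also rest on retests at 20 µM and on dose response follow-up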
Each line names hits and unclear results; the compound was inactive in the other large screens. This is a sample that favours compounds with a hit; in the whole collection about 4.7% have one here. Unless noted, the rule behind the calls is not given here.

O=C(N/N=C/c1coc2ccccc2c1=O)c1cc(Br)c(O)c(Br)c1	ALR H2O2 inh 98
CC(C)=C1SC(N2CCN(c3ccc(C)cc3)CC2)=NC1=O	ALR H2O2 inh 94.0
Cc1cc(OCCCN2CCCC2)ccc1Cl	none
CC1(OC(=O)C2CCCC2)C(=O)C=C2C=C(c3ccsc3)N(CCN3CCOCC3)C=C2C1=O (stereo not given)	PABP FP inh 41.2 (no result: Efflux pump inh, ALR H2O2 inh, PABP1 MLLE inh)
COc1ccc(NC2CCCN(C(=O)c3cccc(C(F)(F)F)c3)C2)cc1OC (stereo not given)	ALR H2O2 inh inconclusive
O=C(Nc1nc(-c2ccccc2)cs1)c1ccccc1NS(=O)(=O)c1ccc(F)cc1	ALR H2O2 inh 96 (no result: UBC9 SUMO inh)
O=C(N/N=C/c1ccc(N2CCOCC2)cc1)c1ccc(NS(=O)(=O)c2cccs2)cc1	none
COc1cccc(NC(=O)COc2ncnc3sc(C)c(C)c23)c1	none
O=C(NCc1ccncc1)C1=NN(c2ccccc2)C(=O)CC1	ALR H2O2 inh 94
CCC1NC(=O)c2cccnc2-n2c1nc1cc(F)ccc1c2=O (stereo not given)	none (no result: Efflux pump inh, PABP FP inh, ALR H2O2 inh, UBC9 SUMO inh, eIF4H FP inh)
FC(F)C(F)(F)Oc1cccc(Nc2nccn3c(-c4cccc5ccccc45)cnc23)c1	none (no result: Efflux pump inh, PABP FP inh, ALR H2O2 inh, UBC9 SUMO inh, eIF4H FP inh)
CN(Cc1ccccc1)C1=CC(=[N+]2CCCCC2)CC(C)(C)C1	PABP FP inh 51.4
COc1cc(CNC(=O)Nc2cccn3nc(COCCO)nc23)cc(OC)c1OC	none (no result: Efflux pump inh, PABP FP inh, ALR H2O2 inh, UBC9 SUMO inh, eIF4H FP inh)
CCN(CC)CCCn1c2c(c(SCC(=O)Nc3nc4ccccc4s3)nc1=O)CCC2	ALR H2O2 inh 99 (no result: PABP FP inh, UBC9 SUMO inh, eIF4H FP inh)
Cc1cc(C)c2c(N)c(C(=O)NCC3CCCCC3)sc2n1	PABP1 MLLE inh 40
Cc1cc(/C=C2/C(=O)NN(c3ccccc3)C2=O)c(C)n1-c1cccc(O)c1	eIF4H FP inh 62.2
O=C1CCCCCN1Cc1nnc(SCc2nc3ccccc3s2)n1-c1ccccn1	none (no result: ALR H2O2 inh)
CCCCCn1c(=O)c(-c2nc3ccccc3[nH]2)c(O)c2ccccc21	none
Cc1ccc(N2CCN(C(=O)c3cc(-c4ccc(F)cc4)[nH]c3C)CC2C)cc1 (stereo not given)	PABP FP inh 25, eIF4H FP inh inconclusive
COc1ccc(NC2CCCN(C(=O)COc3ccc(C(C)=O)cc3)C2)cc1 (stereo not given)	none (no result: Efflux pump inh, PABP FP inh, ALR H2O2 inh, UBC9 SUMO inh, eIF4H FP inh)
CC1(C)Nc2ccc(O)cc2-c2c1ssc2=S	PABP FP inh 1.0, ALR H2O2 inh 99
Cc1cc2ccccc2n1CCNC(=O)C1CCCC1	PABP FP inh 74.9, eIF4H FP inh inconclusive
COCCNS(=O)(=O)c1ccc2c3c(cccc13)C(=O)N2C	UBC9 SUMO inh inconclusive
CC(=O)Nc1ccc(-c2csc(NCc3ccccc3)n2)cc1	none
O=C(c1ccc2c(c1)OCO2)N1CCN(c2ccccc2)CC1	ALR H2O2 inh 98.4
Cc1ccccc1Nc1c(N)c(=O)oc2ccccc12	ALR H2O2 inh 98.8
COc1cc(OC)cc(-c2c(-c3ccc(C(C)=O)cc3)c3cc(-c4cccc5[nH]ccc45)ccc3n2C)c1	none (no result: PABP FP inh, UBC9 SUMO inh, eIF4H FP inh)
Cc1ccc(S(=O)(=O)N2CCN(C(=O)COC(=O)/C=C/c3cccc([N+](=O)[O-])c3)CC2)c(C)c1	none (no result: Efflux pump inh, PABP FP inh, ALR H2O2 inh, UBC9 SUMO inh, eIF4H FP inh)
NS(=O)(=O)c1ccc(NC(=O)COC(=O)Cc2c[nH]c3ccccc23)cc1	none (no result: PABP FP inh, UBC9 SUMO inh, eIF4H FP inh)
COc1ccc(N2CCN(C(=O)C3(C)CC3(Cl)Cl)CC2)cc1 (stereo not given)	ALR H2O2 inh 99.2
CC(C)(C)[C@@H]1CCC(=O)N(CC[C@H](Sc2ccccc2)c2ccccc2)CC1	none
N#Cc1c(-c2ccccc2)nc(SCC(=O)N(c2ccccc2)c2ccccc2)[nH]c1=O	ALR H2O2 inh 98
COc1cc(-c2nc3cnccn3c2Nc2ccc3c(c2)OCCO3)ccc1O	ALR H2O2 inh 98.7
O=[N+]([O-])c1cc(Cc2ccccc2)cc(C=Nc2ccc(N3CCOCC3)cc2)c1O	ALR H2O2 inh 97
COc1ccc(NC(=O)c2ccc3c(=O)n(Cc4ccco4)c(=S)[nH]c3c2)c(OC)c1	PABP FP inh 14, eIF4H FP inh 70
COc1cc(/C=N/N2C(C)CCCC2C)cc(OC)c1O (stereo not given)	ALR H2O2 inh 100
COc1ccc(CCn2c(=N)c(C(=O)NCc3ccco3)cc3c(=O)n4ccccc4nc32)cc1OC	none (no result: Efflux pump inh, PABP FP inh, ALR H2O2 inh, UBC9 SUMO inh, eIF4H FP inh)
C/C(CC(=O)Nc1cccc(Br)c1)=N\NC(=O)c1ccc(O)cc1O	none
CC(=O)Nc1ccc(SCCN2CC[C@@H](C)CCC2=O)cc1	ALR H2O2 inh 99 (no result: PABP FP inh, UBC9 SUMO inh, eIF4H FP inh)
COc1ccc(-c2cn[nH]c2-c2ccc(OCC(=O)NN)cc2O)cc1	ALR H2O2 inh 78.2
CC(NC(=O)CN1c2cccc3cccc(c23)S1(=O)=O)c1ccc(S(N)(=O)=O)cc1 (stereo not given)	none (no result: PABP FP inh, UBC9 SUMO inh, eIF4H FP inh)
CC(=O)Nc1ccc2c(c1)C(C)(C)C(C)N2C (stereo not given)	ALR H2O2 inh 98.9, eIF4H FP inh inconclusive (no result: PABP1 MLLE inh)
CCN(CC)CCCN=Cc1c(-c2ccccc2)[nH]n(-c2nc3ccccc3s2)c1=O	ALR H2O2 inh 98.4
O=c1oc(C2(O)CCCCC2)cc2ccc(-c3ccc4[nH]ccc4c3)cc12	none (no result: PABP FP inh, UBC9 SUMO inh, eIF4H FP inh)
CC1CCCN(C(=O)/C(=C/c2ccco2)NC(=O)c2ccccc2)C1 (stereo not given)	none (no result: ALR H2O2 inh)
O=C(O)c1cccc(-n2c(O)c(C=C3N=c4ccccc4=N3)sc2=S)c1	ALR H2O2 inh 99
CCCn1nc(NS(=O)(=O)c2cccc3nonc23)c2cc3cc(C)ccc3nc21	none
O=C(NCc1ccc2c(c1)OCO2)c1cc2c(s1)CSC2	ALR H2O2 inh 97
CCC[C@@H](CN1CCC[C@H]1CN1C(N)=NC[C@H]1C(C)C)N1C[C@@H](Cc2ccccc2)N(CCCC2CCCC2)C1=N	none (no result: PABP FP inh, UBC9 SUMO inh, eIF4H FP inh)
CCOC(=O)c1c(NC(=O)CSC(=S)N2CCOCC2)sc(C)c1C	ALR H2O2 inh 98.0
CCCCNC(=O)c1ccc2nc(-c3ccco3)c(-c3ccco3)nc2c1	PABP FP inh active, eIF4H FP inh 94
CCCC(=O)N1CCC1(C)C(=O)NS(=O)(=O)c1cccc(C)c1 (stereo not given)	none (no result: Efflux pump inh, PABP FP inh, ALR H2O2 inh, UBC9 SUMO inh, eIF4H FP inh)
CCc1ccccc1NC(=O)CN1CCN(C(=O)CNC(=O)c2ccc(N3CCCC3=O)cc2)CC1	none (no result: PABP FP inh, UBC9 SUMO inh, eIF4H FP inh)
CSCc1ccc(C(=O)NC2CC(C)(C)Cc3c2cnn3-c2ccc(F)cc2)o1 (stereo not given)	ALR H2O2 inh 94
C[C@@H]1CN([C@@H](C)CO)C(=O)c2cc(NC(=O)C3CC3)ccc2O[C@@H]1CN(C)C(=O)NC1CCCCC1	none (no result: PABP FP inh, UBC9 SUMO inh, eIF4H FP inh)
N=c1c(C(=O)NCc2ccco2)cc2c(=O)n3ccccc3nc2n1CCc1ccccc1	PABP FP inh 60, eIF4H FP inh 59
C[C@@H]1CN([C@H](C)CO)S(=O)(=O)c2ccc(Br)cc2O[C@H]1CN(C)C(=O)Cc1ccccn1	none (no result: Efflux pump inh, PABP FP inh, ALR H2O2 inh, UBC9 SUMO inh, eIF4H FP inh)
COc1ccc(OCC(=O)N(C)CC2COc3ccccc3O2)cc1 (stereo not given)	none (no result: PABP FP inh, UBC9 SUMO inh, eIF4H FP inh)
CCc1nn(CC(=O)NCCCN2CCc3ccccc3C2)c(=O)c2cc3sccc3n12	ALR H2O2 inh 95
CCOc1ccccc1-n1nnnc1SCC(=O)NC(=O)NCc1ccco1	PABP FP inh 23, eIF4H FP inh 61 (no result: ALR H2O2 inh)
COc1cc(CC2COC(c3ccc(O)c(OC)c3)C2COC(C)=O)ccc1O (stereo not given)	PABP FP inh 55.4, ALR H2O2 inh 82.1, eIF4H FP inh 90.4
Cc1cccc(NC(=O)CSc2nc(-c3ccccc3)c(C#N)c(=O)[nH]2)c1C	ALR H2O2 inh 91
C#CCOCCOCCOCCNc1nc(N2CCN(C(=O)[C@H](CCCCN)n3cc([C@@H](N)[C@H](C)CC)nn3)CC2)nc(N2CCN(C(=O)[C@H](CCC(=O)O)n3cc([C@@H](N)CCSC)nn3)CC2)n1	none (no result: PABP FP inh, ALR H2O2 inh, UBC9 SUMO inh, eIF4H FP inh)
Cc1cc(NC(=O)CSCC(=O)N(C)Cc2ccc(Cl)c(Cl)c2)no1	PABP FP inh 55
COC1=C/C(=C/c2c(N)n3nc(CC(=O)N4CCCC4)sc3nc2=O)C=CC1=O	ALR H2O2 inh 84
